Consider three compounds from PubChem BioAssay (NCATS).

SMILES strings stand for the structures. Unmarked numbers belong to inactive results. Results filed as inconclusive are left out. Calls of active or inactive are those of the source. Unless noted, the call rests on the fitted dose curve; in most records, active means well fitted curve in the direction sought with a large enough effect; inconclusive means small, poorly fitted or top-dose-only effect, or another doubt; inactive means no such curve, though single readings can be large; an effect the other way counts as inactive or inconclusive.

Assay [1] addresses Glucocorticoid receptor (Homo sapiens) (UniProt P04150). Briefly: GR-GFP Redistribution (AID 450;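 active means compounds whose dose series gives a full or clear partial fitted curve of increased nuclear translocation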; further: potency means the concentration at half of the fitted maximal effect). The note with it: U2OS GR-GFP nuclear translocation, laser cytometry, 2 h.
For assay [2] the target is unchanged. Briefly: GR-EFC Redistribution (AID 451; calls by dose curve; further: potency means the concentration at half of the fitted maximal effect). The conditions noted are these: CHO-K1 GR-EFC translocation, beta-gal luminescence, 2 h. In outline:
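CHO-K1 cells expressing nuclear EA and GR-ED fragments of b-gal; compounds titrated up to 46 uM final, 2 h at 37 C. GR nuclear translocation read as complemented b-gal luminescence after 1 h RT detection.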

In assay [3] the target is 3',5'-cyclic-AMP phosphodiesterase 4B (Homo sapiens) (UniProt Q07343). Briefly: qHTS Assay for Inhibitors of PDE-IV (AID 607; active means well fitted activation curve with a large enough effect in the main read-out, with a control signal flat, not every such curve was filed as active). The procedure, abridged: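 Live HEK293 cells with a modified cyclic nucleotide-gated (CNG) channel report intracellular cAMP via membrane-potential dye fluorescence (ex 535/em 590 nm). Endogenous PDE-IV was targeted. Compounds were tested at up to 22.9 uM final; RO 20-1724 100 uM served as control.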
Chain of 3',5'-cyclic-AMP phosphodiesterase 4B (Homo sapiens) (Q07343 whole entry, looked up): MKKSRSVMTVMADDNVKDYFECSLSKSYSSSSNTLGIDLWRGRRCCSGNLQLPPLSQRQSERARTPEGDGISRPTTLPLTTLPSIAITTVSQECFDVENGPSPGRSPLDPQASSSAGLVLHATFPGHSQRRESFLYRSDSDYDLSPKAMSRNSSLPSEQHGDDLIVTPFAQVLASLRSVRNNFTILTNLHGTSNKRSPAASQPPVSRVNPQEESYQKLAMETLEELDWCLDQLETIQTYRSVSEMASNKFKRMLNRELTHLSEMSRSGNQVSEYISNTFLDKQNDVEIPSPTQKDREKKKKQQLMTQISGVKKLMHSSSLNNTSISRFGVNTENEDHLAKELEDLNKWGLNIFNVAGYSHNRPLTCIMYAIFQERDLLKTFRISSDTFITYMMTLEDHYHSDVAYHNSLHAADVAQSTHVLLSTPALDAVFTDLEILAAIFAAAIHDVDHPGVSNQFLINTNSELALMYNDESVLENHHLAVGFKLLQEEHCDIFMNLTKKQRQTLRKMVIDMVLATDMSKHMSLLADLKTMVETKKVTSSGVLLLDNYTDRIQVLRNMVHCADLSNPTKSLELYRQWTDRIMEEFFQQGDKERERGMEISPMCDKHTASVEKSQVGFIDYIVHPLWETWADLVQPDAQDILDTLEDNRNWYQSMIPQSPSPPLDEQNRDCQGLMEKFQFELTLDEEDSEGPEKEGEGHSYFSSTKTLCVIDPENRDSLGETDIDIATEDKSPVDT

Assay [4] deals with DNA dC->dU-editing enzyme APOBEC-3G (Homo sapiens) (UniProt Q9HC16). Briefly: qHTS for inhibitors of Vif-A3G interactions: Validation (AID 588379). The procedure, abridged: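 HeLa cells stably expressing Vif and A3G-eYFP, 700 cells/well, incubated overnight at 37 deg C, then exposed to compound overnight at 37 deg C. Inhibition of Vif-mediated degradation read as increased yellow fluorescence (Ex 488/Em 500-530) by laser-scanning cytometry.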
Chain of DNA dC->dU-editing enzyme APOBEC-3G (Homo sapiens) (Q9HC16 whole entry, looked up): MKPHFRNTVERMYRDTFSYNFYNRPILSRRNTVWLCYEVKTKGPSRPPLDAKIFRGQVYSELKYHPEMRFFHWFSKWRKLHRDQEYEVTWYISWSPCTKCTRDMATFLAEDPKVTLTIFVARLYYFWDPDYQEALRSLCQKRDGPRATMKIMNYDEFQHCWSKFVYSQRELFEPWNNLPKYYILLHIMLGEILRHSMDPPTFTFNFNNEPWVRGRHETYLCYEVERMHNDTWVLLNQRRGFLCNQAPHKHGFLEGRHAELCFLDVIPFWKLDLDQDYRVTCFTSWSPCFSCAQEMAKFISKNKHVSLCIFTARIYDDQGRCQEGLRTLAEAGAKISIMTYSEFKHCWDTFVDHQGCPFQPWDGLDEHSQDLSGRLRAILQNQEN

Assay [5] can be described thus: Primary qHTS for small molecule stabilizers of the endoplasmic reticulum resident proteome: Secreted ER Calcium Modulated Protein (SERCaMP) assay (AID 1508630). In outline: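 GLuc-SERCaMP-expressing SH-SY5Y cells, pretreated 16 h with compound, are challenged with thapsigargin to empty ER calcium stores; after 4 h, coelenterazine is added directly to the medium and luminescence is imaged.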

The target of assay [6] is Cytochrome P450 1A2 (Homo sapiens) (UniProt P05177). Briefly: p450-cyp1a2 (AID 410; calls by dose curve; further: potency means the concentration at half of the fitted maximal effect). In outline:
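Luminescent readout of luciferin formed from Luciferin-ME by human CYP1A2; data normalized against complete inhibition by 57 uM furafylline. Enzyme 20nM, substrate 100uM at Km, 100mM KPO4 buffer, 60 min reaction at room temperature.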

Assay [7] addresses Mitogen-activated protein kinase 10 (Mus musculus) (UniProt Q61831). Briefly: JNK3 AlphaScreen Assay (AID 530; active means well fitted curve in either direction with a large enough effect, not every such curve was filed as active;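 further: kinase came from lysate of stimulated human HepG2 cells; signal reports phosphorylation of biotinylated GST-cJun 1-79 at Ser73 with 10 µM ATP; series mostly up to about 57 µM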). In outline:
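Pre-activated (IL-1β/TNFα) JNK3 in HepG2 lysates phosphorylates biotin-GST-cJun(1-79), 10 uM ATP; anti-phospho-cJun(Ser73) AlphaScreen read at room temperature, pH 7.6 Tris buffer. Compounds pre-incubated 15 min as titrations.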

Assay [8] has as its target Ubiquitin carboxyl-terminal hydrolase 1 (Homo sapiens) (UniProt O94782). Briefly: Inhibitors of USP1/UAF1: Pilot qHTS (AID 504865).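 Further: rhodamine fluorescence freed from ubiquitin-rhodamine substrate followed over time; top concentration of the series differs between compounds; nearly all actives have a fitted effect of over 35% in size.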 The procedure, abridged:
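USP1/UAF1 complex (1nM) preincubated with compound 15 min at room temperature, then Ub-Rho substrate (150nM final) added. Fluorescence read kinetically at 480/540 nm, 6 reads every 60 seconds. Buffer: 50mM HEPES pH 7.8, 0.5mM EDTA, 0.1 mg/ml BSA, 1mM TCEP, 0.01% Tween-20.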

In assay [9] the target is Calcium and integrin-binding protein 1 (Homo sapiens) (UniProt Q99828). Briefly: Primary qHTS for Identification of Calcium Integrin Binding Protein 1 (CIB1) Competitor (AID 1508620). Further: top concentration of the series differs between compounds. In outline: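 Fluorescence polarization competition: GST-tagged CIB1 (1 uM final) preincubated with compound 15 min at room temperature, then FITC-labelled alphaIIb peptide (100 nM final) added. After 15 min at room temperature, polarization read at Ex 480/Em 540.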
Chain of Calcium and integrin-binding protein 1 (Homo sapiens) (Q99828 whole entry, looked up): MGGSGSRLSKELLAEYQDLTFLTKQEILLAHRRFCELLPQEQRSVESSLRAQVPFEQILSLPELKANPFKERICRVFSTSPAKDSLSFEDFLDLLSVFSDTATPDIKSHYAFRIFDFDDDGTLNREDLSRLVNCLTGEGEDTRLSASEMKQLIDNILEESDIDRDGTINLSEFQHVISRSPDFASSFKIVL

A short description of assay [10]: Primary qHTS for inhibitors of nuclear receptor binding SET domain protein 2 (NSD2) in an isogenic RCH-ACV NSD2 p.E1099K mutant (9B) (AID 1645876). Further: potency means the concentration at half of the fitted maximal effect; nearly all actives have a fitted effect of over 70% in size.
Assay [11] can be described thus: Primary qHTS for inhibitors of nuclear receptor binding SET domain protein 2 (NSD2) in an RCH-ACV wild type WT cells (2C) (AID 1645877). Further: potency means the concentration at half of the fitted maximal effect; nearly all actives have a fitted effect of over 70% in size.
Assay [12] deals with Luciferin 4-monooxygenase (Photinus pyralis) (UniProt P08659). Briefly: Primary firefly luciferase (FLuc) qHTS assay for identification of artifact compounds. (AID 1845220). Further: nearly all actives have a fitted effect of over 60% in size. The procedure, abridged:
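Titrated compounds were incubated 15 min at RT, protected from light, with luciferin and ATP at 10 uM; reaction started with 10 nM FLuc, luminescence imaged at 5 min, and concentration-response fitted by Hill equation.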

The nature of assay [13]: Primary fluorescence-based thiol-reactive (MSTI) qHTS assay for identification of artifact compounds. (AID 1845221).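 Further: series mostly up to about 54 µM; thiol-reactive compounds lower the probe fluorescence signal; nearly all actives have a fitted effect of over 65% in size.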 The procedure, abridged:
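Curve-fitted percent inhibition (4-parameter Hill) derived from fluorescence, Ex 525/Em 598 nm, scaled with Acetyl-MSTI and MSTI; 1 h incubation at room temperature.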

Assay [14] has as its system Nanoluciferase (engineered Oplophorus gracilirostris luciferase). Briefly: Primary Nanoluciferase (NLuc) qHTS assay for identification of artifact compounds. (AID 1845222).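 Further: NLuc secreted into diluted conditioned medium of S16 cells; series mostly up to about 54 µM.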 In outline: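 qHTS format, against NLuc in S16 cell-conditioned medium. Nano-Glo substrate 1:100 was added after 15 min at room temperature. Luminescence was taken after a further 5 min.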
Assay [15] is described as follows: Primary redox qHTS assay for identification of artifact compounds. (AID 1845223). The procedure, abridged: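 Amplex Red (25 uM) and HRP (250 mU/mL) in HBSS, with compounds for 15 min, then 250 uM DTT for 30 min, room temperature, dark. Fluorescence 525/598 nm read; normalized to DMSO and 10 uM DA3003; Hill fit.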

Chain of Glucocorticoid receptor (Homo sapiens) (P04150 whole entry, looked up): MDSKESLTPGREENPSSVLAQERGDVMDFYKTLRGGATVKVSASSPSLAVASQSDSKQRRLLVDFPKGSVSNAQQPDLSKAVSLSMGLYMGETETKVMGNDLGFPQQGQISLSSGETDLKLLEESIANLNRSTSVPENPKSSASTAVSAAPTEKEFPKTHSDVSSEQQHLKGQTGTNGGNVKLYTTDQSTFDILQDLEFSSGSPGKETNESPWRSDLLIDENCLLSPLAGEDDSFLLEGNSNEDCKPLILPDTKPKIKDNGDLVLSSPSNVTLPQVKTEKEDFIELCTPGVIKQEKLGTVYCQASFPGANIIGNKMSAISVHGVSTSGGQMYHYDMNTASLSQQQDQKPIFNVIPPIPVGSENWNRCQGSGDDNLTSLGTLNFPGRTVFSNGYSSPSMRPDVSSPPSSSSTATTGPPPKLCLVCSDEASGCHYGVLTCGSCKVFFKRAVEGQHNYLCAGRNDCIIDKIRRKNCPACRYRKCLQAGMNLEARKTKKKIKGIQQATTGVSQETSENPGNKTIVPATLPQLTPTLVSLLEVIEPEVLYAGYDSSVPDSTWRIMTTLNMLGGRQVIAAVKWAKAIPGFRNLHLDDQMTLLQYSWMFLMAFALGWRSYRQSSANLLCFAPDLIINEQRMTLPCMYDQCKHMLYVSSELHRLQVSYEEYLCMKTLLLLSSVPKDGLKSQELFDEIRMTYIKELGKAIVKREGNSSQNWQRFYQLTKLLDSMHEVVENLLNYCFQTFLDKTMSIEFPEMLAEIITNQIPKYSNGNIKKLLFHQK
Chain of Ubiquitin carboxyl-terminal hydrolase 1 (Homo sapiens) (O94782 whole entry, looked up): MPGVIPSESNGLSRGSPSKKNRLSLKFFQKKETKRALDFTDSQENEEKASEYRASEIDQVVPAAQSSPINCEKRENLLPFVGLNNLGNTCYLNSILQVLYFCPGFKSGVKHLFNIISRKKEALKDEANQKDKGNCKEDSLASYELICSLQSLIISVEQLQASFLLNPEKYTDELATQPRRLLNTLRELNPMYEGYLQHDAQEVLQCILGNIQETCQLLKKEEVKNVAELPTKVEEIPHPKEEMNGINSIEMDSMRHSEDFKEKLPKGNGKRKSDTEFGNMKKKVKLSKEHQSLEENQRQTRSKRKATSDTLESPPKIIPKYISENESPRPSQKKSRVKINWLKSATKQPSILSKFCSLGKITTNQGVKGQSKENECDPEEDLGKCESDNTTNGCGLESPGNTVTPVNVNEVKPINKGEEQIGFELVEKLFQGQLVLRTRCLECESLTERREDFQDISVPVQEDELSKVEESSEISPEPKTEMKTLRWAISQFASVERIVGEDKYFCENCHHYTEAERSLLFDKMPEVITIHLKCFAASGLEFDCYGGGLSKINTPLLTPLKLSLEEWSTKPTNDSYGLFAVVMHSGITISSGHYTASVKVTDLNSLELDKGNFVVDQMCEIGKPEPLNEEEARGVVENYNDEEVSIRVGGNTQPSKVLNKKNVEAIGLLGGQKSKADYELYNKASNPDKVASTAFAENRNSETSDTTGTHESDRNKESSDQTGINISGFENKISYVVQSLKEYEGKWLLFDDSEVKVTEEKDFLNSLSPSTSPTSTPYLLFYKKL
Chain of Cytochrome P450 1A2 (Homo sapiens) (P05177 whole entry, looked up): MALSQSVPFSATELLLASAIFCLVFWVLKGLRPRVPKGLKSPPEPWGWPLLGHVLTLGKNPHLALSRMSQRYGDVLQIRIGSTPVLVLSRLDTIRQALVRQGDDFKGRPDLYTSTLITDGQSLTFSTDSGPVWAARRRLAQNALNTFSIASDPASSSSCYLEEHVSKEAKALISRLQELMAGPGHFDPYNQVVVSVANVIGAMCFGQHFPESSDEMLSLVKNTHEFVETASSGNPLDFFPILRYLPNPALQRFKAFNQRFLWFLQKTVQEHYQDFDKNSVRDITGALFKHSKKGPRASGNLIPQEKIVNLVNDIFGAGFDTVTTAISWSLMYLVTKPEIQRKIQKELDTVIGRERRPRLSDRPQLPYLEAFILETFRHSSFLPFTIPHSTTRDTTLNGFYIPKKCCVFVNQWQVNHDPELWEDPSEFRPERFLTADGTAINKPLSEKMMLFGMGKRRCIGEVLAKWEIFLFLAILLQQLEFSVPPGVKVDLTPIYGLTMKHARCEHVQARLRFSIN

In the case of `CCC(=O)N[C@@H]1CCc2cccc(OC)c2C1`, the Potency in assay [1] and in assay [2] was above 46 µM each time. Moreover, the Potency result in assay [3], in assay [4] and in assay [5] was “inactive” each time.
`COC(=O)Nc1ccc2[nH]cc(CCNC(C)=O)c2c1`: the Potency in [6] is 0.316 µM (active); in assay [1], above 46 µM; in assay [2], above 46 µM. Moreover, the Potency result in [7], in assay [3], in assay [8], in assay [4] and in assay [5] was “inactive” throughout.
For `O=C(CCCCCCC(=O)Nc1ccc(C2OC(CSc3nc(-c4ccccc4)c(-c4ccccc4)o3)CC(c3ccc(CO)cc3)O2)cc1)NO` (stereo not given), the result in [9] was inactive. Also, the Potency in assay [10] is 5.15 µM (active); in assay [11] it was 3.65 µM (active). Moreover, the Potency entry in assay [12], in [13], in [14] and in assay [15] was “inactive” in each case.
